# In the library only some 2.9% were active in any assay of this set; here they are far more common.
# PAFAH2 FP inh: inhibitors of human PAFAH2; 340,000 tested, 0.99% active; recombinant PAFAH2, FP-rhodamine activity probe, fluorescence polarization; Q99487; inhibition, % at 3.39 µM;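 active means inhibition above the mean over all tested compounds plus 3 SD, cut at about 30% in these data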;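 further: inhibitors block probe labeling of enzyme so polarization drops; 0% = enzyme with DMSO and 100% = wells lacking PAFAH2 protein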
# ZTA counter: counter-screen for EBNA-1 inhibitors: inhibitors of Epstein-Barr virus ZTA. AID 2234. ZTA-DNA binding, fluorescence polarization. P03206. inhibition, % at 11 µM. 320,000 tested, 0.15% active; in the data active means inhibition above about 33%
# rCAG RNA binder: molecules binding r(CAG) RNA repeats. r(CAG) RNA repeat, TO-PRO-1 dye displacement fluorescence. inhibition, % at 3 µM. 370,000 tested, 1.3% active;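 active means inhibition above the plate cutoff, the mean of all test compounds on that plate plus 3 SD, cut at about 35% in these data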;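 further: 0% = DMSO alone and 100% = 100 µM mitoxantrone as full dye displacement; higher means more dye released from RNA so lower well fluorescence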
# PAFAH1B2 FP inh: inhibitors of human PAFAH1B2; P68402; recombinant PAFAH1B2, FP-rhodamine activity probe, fluorescence polarization; inhibition, % at 3.39 µM; 340,000 tested, 1.2% active; AID 492953;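 active means inhibition above the mean of all tested compounds plus 3 SD, cut at about 24% in these data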;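 further: 0% = enzyme with DMSO and 100% = wells lacking PAFAH1B2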
# Target sequence (P68402 whole entry, looked up): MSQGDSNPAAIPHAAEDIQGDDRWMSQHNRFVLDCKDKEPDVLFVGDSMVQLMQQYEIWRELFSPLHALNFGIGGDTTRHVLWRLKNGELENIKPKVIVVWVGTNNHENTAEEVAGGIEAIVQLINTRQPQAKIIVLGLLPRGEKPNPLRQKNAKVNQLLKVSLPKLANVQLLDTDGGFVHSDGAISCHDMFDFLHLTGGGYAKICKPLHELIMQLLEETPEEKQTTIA
# PAFAH1B3 inh: PAFAH1B3 (human) inhibition. recombinant PAFAH1B3, FP-rhodamine probe, fluorescence polarization. inhibition, % at 3.39 µM. 340,000 tested, 0.28% active. AID 492972;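 active means inhibition above the screen-wide average of all tested compounds plus 3 SD, cut at about 25% in these data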;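 further: 0% = enzyme with DMSO only and 100% = wells lacking PAFAH1B3 protein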
# Target sequence (Q15102 whole entry, looked up): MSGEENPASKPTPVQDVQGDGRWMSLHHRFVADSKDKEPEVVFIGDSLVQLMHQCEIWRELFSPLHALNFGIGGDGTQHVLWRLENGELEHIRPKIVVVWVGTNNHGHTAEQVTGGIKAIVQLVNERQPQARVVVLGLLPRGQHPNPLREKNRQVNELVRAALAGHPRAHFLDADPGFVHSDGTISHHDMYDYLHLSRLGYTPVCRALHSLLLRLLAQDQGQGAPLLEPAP
# EBNA-1 inh: blocks EBNA-1 binding to DNA | 300,000 tested, 0.34% active | EBNA-1 DNA binding, fluorescence polarization | inhibition, % at 14.8 µM; in the data active means inhibition above about 28%
# rCAG binder conf: r(CAG) RNA repeat binding, confirmation; shares compounds with rCAG RNA binder; TO-PRO-1 dye displacement fluorescence; inhibition, % at 3 µM; 4,300 tested, 70% active; AID 652065;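 active means inhibition above a per-plate cutoff, the mean inhibition of sample wells plus 3 SD, cut at about 35% in these data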;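 further: loss of TO-PRO-1 fluorescence as compound displaces dye from 1x1 AA loop RNA; 0% = DMSO only wells and 100% = 100 µM mitoxantrone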
# dCAG dye counter: DNA CAG dye complex inhibition counter-screen | shares compounds with rCAG RNA binder | 4,300 tested, 94% active | d(CAG) DNA oligo TO-PRO-1 dye displacement, fluorescence | inhibition, % at 3 µM;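 active means inhibition above its plate's cutoff, the mean test-well inhibition plus 3 SD, cut at about 4.8% in these data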;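 further: 0% = DNA dye mix with DMSO and 100% = 100 µM mitoxantrone; hits displace the dye from DNA and so lower well fluorescence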
# dCAG dye DR: counter-screen for rCAG binders: inhibitors of DNA CAG TO-PRO-1 complex | shares compounds with rCAG RNA binder | DNA CAG/GTC duplex TO-PRO-1 dye displacement fluorescence | IC50, µM | 250 tested, 20% active | AID 686960; in the data active means IC50 below about 10 µM
# Starred values were filed as active, the others as inactive; i = inactive; x = no result given.
SMILES,PAFAH2 FP inh,ZTA counter,rCAG RNA binder,PAFAH1B2 FP inh,PAFAH1B3 inh,EBNA-1 inh,rCAG binder conf,dCAG dye counter,others
COC(=O)c1c(NC(=O)c2ccc(C)c(S(=O)(=O)Nc3ccccc3C)c2)sc2c1CCCC2,-16,-5,1,-1,-7,0,x,x,
CC(C)(C)c1ccc(CC(=O)N2CCC2(C)C(=O)NS(=O)(=O)c2ccc(Cl)s2)cc1 (stereo not drawn),x,x,62*,x,x,x,61*,24*,
COc1ccc(/C=C/C(=O)OCC(=O)c2ccccc2F)cc1,29,x,1,3,6,x,x,x,
O=C(N/N=C/c1ccc(O)c(O)c1O)/C(=C/c1ccc([N+](=O)[O-])cc1)NC(=O)c1ccccc1,11,-13,66*,8,16,-3,66*,32*,
COc1cccc([C@@H]2CC=C(C(=O)O)[C@H](c3ccccc3)N2S(=O)(=O)c2ccc(C)cc2)c1,5,11,43*,12,-6,9,37*,8.9*,
CN(Cc1ccco1)S(=O)(=O)c1nnc(NC(=O)c2ccc(F)cc2)s1,-2,3,37*,4,3,4,25,7.4*,
Cc1ccc(Cc2c(-c3ccc(C)cc3)nc3ccc(Cl)cn23)cc1,x,x,7,x,x,x,x,x,
Fc1cccc(Cc2c(-c3cccc(Br)c3)nc3ccc(Br)cn23)c1,x,x,55*,x,x,x,7,4,
COC(=O)[C@H](NC(=O)c1cc(-c2ccccc2)sc1N)C(C)C,x,x,9,x,x,x,x,x,
O=C(N/N=C/c1ccc([N+](=O)[O-])o1)c1ccccc1NS(=O)(=O)c1cccs1,6,-8,45*,6,5,-11,41*,15*,
Cc1ccc(C(=O)N/N=C(/CC(=O)c2cccs2)C(F)(F)F)cc1,5,6,45*,4,9,-5,32,7.6*,
CCCS(=O)(=O)c1c(S(=O)(=O)CCC)c2c(N)cccn2c1C(=O)c1ccc(F)cc1,1,-3,45*,7,3,-8,21,10*,
CCOC(=O)C1=NOC(C(=O)NCCO)(C(=O)C2CC2)C1 (stereo not drawn),x,x,3,x,x,x,x,x,
O=C1C[C@@H](c2ccccc2)N=C2N(Cc3ccc4c(c3)OCO4)C/C(=C/c3ccccc3)N12,x,x,7,x,x,x,x,x,
COC(=O)C1(C(=O)OC)c2ccccc2CN(S(=O)(=O)c2ccc(C)cc2)C1CC(C)=O (stereo not drawn),x,x,0,x,x,x,x,x,
CC(=NNC(=O)c1ccncc1)c1ccccc1O,-2,x,1,4,10,x,x,x,
COC(=O)C1CN(CCO)CCS(=O)(=O)N1Cc1cn(Cc2ccccc2Br)nn1 (stereo not drawn),x,x,2,x,x,x,x,x,
COc1ccc(NS(=O)(=O)c2cccc(C(=O)NN=Cc3cc(Br)c(O)c(Br)c3)c2)cc1,28,x,39*,10,8,x,43*,17*,
O=C(O)CCSc1nnc(COc2cccc3ccccc23)n1-c1cccc(Cl)c1,3,2,44*,8,5,-8,45*,12*,
COc1ccccc1Cc1c(-c2cccc(Cl)c2)nc2ccc(Br)cn12,x,x,38*,x,x,x,22,4,
COCCCNc1nc2ccccc2nc1NS(=O)(=O)c1cccc(Cl)c1,7,-9,38*,6,8,-3,32,6.7*,
O=C(CCc1ccccc1)Nc1cc(NC(=O)CCc2ccccc2)cc(C(=O)O)c1,1,-1,40*,23,-6,-7,27,4,
Cc1ccc(S(=O)(=O)Nc2nc(C)c(C(=O)N/N=C/c3ccccc3)s2)cc1,-2,17,80*,7,6,10,70*,24*,dCAG dye DR=i
CC(C)c1ccc(CC(=O)N2CCC2(C)C(=O)NS(=O)(=O)c2ccc(Cl)s2)cc1 (stereo not drawn),x,x,40*,x,x,x,41*,11*,
COC(=O)C1=C(C)N(C)C(=NCc2ccc(C(F)(F)F)cc2)NC1c1ccc(F)cc1 (stereo not drawn),x,x,7,x,x,x,x,x,
SMILES,PAFAH2 FP inh,ZTA counter,rCAG RNA binder,PAFAH1B2 FP inh,PAFAH1B3 inh,EBNA-1 inh,rCAG binder conf,dCAG dye counter,others
CCCc1cc(=O)[nH]c(Nc2ccc(OC)c(Cl)c2)n1,-5,-4,36*,7,4,-2,9,11*,
O/N=C1/CCc2cccc3cccc1c23,4,2,-2,5,7,-1,x,x,
COC(=O)c1ccc(CSc2nc3scc(-c4cccs4)c3c(=O)[nH]2)o1,16,12,35*,11,6,12,32,14*,
Cc1nnc(N2C(=O)C(O)=C(C(=O)c3ccco3)C2c2cccc([N+](=O)[O-])c2)s1 (stereo not drawn),-2,-9,4,-1,1,12,x,x,
N#C/C(=C\c1ccc(OCc2ccc(F)cc2)cc1)C(=O)Nc1cccc(C(=O)O)c1,-22,-11,5,6,4,20,x,x,
COc1ccc(Cl)cc1NC(=S)NNC(=O)C1(C)CC1(Cl)Cl (stereo not drawn),22,5,43*,4,-1,5,25,5.5*,
COc1ccc(-c2cc3ccc(OCc4nn[nH]n4)cc3oc2=O)cc1OC,1,8,35*,7,7,4,19,4.7*,
CC(=O)Nc1ccc(NC(=O)C(C)OC(=O)c2ccc(S(=O)(=O)N3CCCCC3)cc2)cc1 (stereo not drawn),-13,x,1,-6,-9,x,x,x,
CCCS(=O)(=O)c1c(S(=O)(=O)CCC)c2ccc(C(N)=O)cn2c1C(=O)c1ccc(F)cc1,-1,-5,-1,0,10,5,x,x,
Cc1ccc(C)c(OCC(O)CN2CCc3ccccc3C2)c1C (stereo not drawn),13,9,-7,0,6,-1,x,x,
CN(c1ccccc1)c1ccc(/C=C(/CCC(=O)O)c2nc3ccccc3s2)cc1[N+](=O)[O-],41*,x,77*,94*,12,x,82*,43*,
CC(C)c1ccc(NC(=O)COC(=O)/C=C/c2cccc([N+](=O)[O-])c2)cc1,4,-13,5,-2,2,-1,x,x,
Cc1nn(-c2ccccc2)c2sc(-c3nnc(SCC(=O)O)o3)cc12,9,4,46*,7,9,5,56*,15*,
Cc1cc(Br)cn2c(Cc3ccccc3C(F)(F)F)c(-c3cccc(Br)c3)nc12,x,x,47*,x,x,x,7,3,
Cc1ccc(S(=O)(=O)Nc2ccccc2C(=O)OC(C)C(=O)Nc2ccc3ccccc3c2)cc1[N+](=O)[O-] (stereo not drawn),13,2,39*,-6,-13,-8,42*,17*,
O=C(Nc1ccccc1C(=O)O)c1cccc(S(=O)(=O)Nc2ccc(Br)cc2)c1,-38,-19,80*,2,-1,1,58*,21*,
CN(C(=O)c1cccc(NC(=O)Cc2ccc(NC(=O)C3CCCN(C(=O)c4ccccc4)C3)cc2)c1)C1CC1 (stereo not drawn),x,x,4,x,x,x,x,x,
CCCOc1ccc(C(=O)NNC(=S)NC(=O)c2ccccc2[N+](=O)[O-])cc1,5,-6,36*,7,13,-1,20,7.0*,

# High-throughput results as filed in PubChem.
